Screens: PubChem, National Center for Advancing Translational Sciences (NCATS)
An excerpt weighted towards active compounds, which were near 2.6% of everything screened.
Cruzain inh noDet: cruzain (T. cruzi) inhibition without detergent. P25779. purified cruzain, Z-FR-AMC fluorescence, no detergent. Potency, µM, without a hit: max response, negative = inhibition, most hits filed as inhibitors. 200,000 compounds, 2.3% hits. AID 1476;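 also: plate controls were enzyme without inhibitor for no effect and buffer without enzyme for full effect; nearly all actives have a fitted effect of over 40% in size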
Target sequence (P25779 123-467 limits assumed): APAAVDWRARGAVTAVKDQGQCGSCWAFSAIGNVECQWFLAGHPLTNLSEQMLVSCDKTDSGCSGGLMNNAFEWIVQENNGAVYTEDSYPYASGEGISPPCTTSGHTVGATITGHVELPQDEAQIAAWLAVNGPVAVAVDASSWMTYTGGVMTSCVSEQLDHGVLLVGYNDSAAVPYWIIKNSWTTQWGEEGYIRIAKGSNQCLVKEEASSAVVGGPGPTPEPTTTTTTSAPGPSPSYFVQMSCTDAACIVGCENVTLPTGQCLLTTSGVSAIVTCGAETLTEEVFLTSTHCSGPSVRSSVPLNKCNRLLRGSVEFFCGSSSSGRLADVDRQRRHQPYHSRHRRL
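Purified cruzain at 1.5 nM, pre-incubated 15 min with compound at room temperature in 100 mM sodium acetate pH 5.5, 5 mM DTT, 0.00005% Triton X-100. Reaction started with 2 uM Z-FR-AMC; AMC fluorescence increase over 60 s gives rate.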
Cruzain inh Det: blocks cruzain activity in presence of Triton detergent; P25779; purified cruzain, Z-FR-AMC fluorescence, 0.01% Triton; Potency, µM, for the others: max response, negative = inhibition, most hits filed as inhibitors; 200,000 compounds, 0.43% hits; AID 1478;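 also: plate controls were neutral wells for no effect and buffer without enzyme for full effect; nearly all actives have a fitted effect of over 40% in size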
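Enzyme 1.5 nM, Z-FR-AMC 2 uM, NaOAc 100 mM pH 5.5, DTT 5 mM, Triton X-100 0.01%; 15 min RT compound preincubation; kinetic ex360/em450, 60 s delta.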
Numbers without * were called inactive; ? = inconclusive. Calls follow the shape of the dose curve; as a rule, active = well fitted curve in the direction sought with a large enough effect; inconclusive = small, poorly fitted or top-dose-only effect, or another doubt; inactive = no such curve, though single readings can be large; an effect the other way counts as inactive or inconclusive. Potency is read from the fitted curve at half-maximal effect.

SMILES | Cruzain inh noDet | Cruzain inh Det
CCc1ccc(NC(=O)c2ccc3[nH]c(C)c(C)c3c2)cc1 | -13% | -4%
Cc1nc(NC(=O)CSc2nnc(-c3ccccc3)c(-c3ccccc3)n2)c(Cl)cc1Cl | ? | -13%
Cc1nc(NC(=O)c2ccco2)sc1-c1csc(Nc2ccc(Cl)cc2)n1 | 13µM* | -2%
CCOc1ccc(-n2nc(CO)c(C(=O)NCc3cccs3)n2)cc1 | -15% | -6%
COCCn1c(C)cc(O)c(C(c2ccccc2OC)N2CCN(c3ccccc3)CC2)c1=O (stereo not drawn) | 5% | 3%
COc1ccc(/C=C/C(=O)Nc2ccc(-c3nnc4n3CCCCC4)cc2)c(OC)c1 | -27% | 14µM*
COc1ccc(/C=C/C(=O)Nc2ccc3c(c2)CCC3)cc1OC | 68% | -11%
COc1ccc(-c2noc(-c3cccnc3NCc3ccco3)n2)cc1 | 20% | 5%
COC(=O)c1cc(NC(=O)c2cccc(C(F)(F)F)c2)c(=O)oc1C/C=N/OCc1cccc(Cl)c1Cl | 0.79µM* | -28%
COc1ccc(Nc2nc3c(S(=O)(=O)c4ccccc4)nnn3c3ccc(Cl)cc23)c(OC)c1 | 12% | 0%
Cc1ccc(NS(=O)(=O)c2cccc(C(=O)N/N=C/c3ccc4c(c3)OCCO4)c2)c(C)c1 | 6.3µM* | -13%
CCCN(CCC)CCCNC(=O)c1cc2cc3ccc(OC)cc3nc2o1 | ? | 25µM*
CCOc1ccc(NC(=O)C(CC)n2nc(C)c3c(C)n(-c4ccccc4)nc3c2=O)cc1 (stereo not drawn) | -12% | -4%
Cc1ccc(S(=O)(=O)Nc2ccccc2C(=O)OC(C)C(=O)Nc2ccc3ccccc3c2)cc1[N+](=O)[O-] (stereo not drawn) | 7.9µM* | -4%
O=C(CCCCCn1c(=O)c2sccc2n(CC(=O)Nc2cc(C(F)(F)F)ccc2Cl)c1=O)NCc1ccccc1Cl | 16µM* | -7%
CC(C)C[C@@H](CC(=O)N[C@@H](CCCN)CC(=O)N[C@@H]1CCNC[C@H]1C(=O)N[C@H](CC(=O)N[C@@H](CCC(=O)O)CC(=O)O)CC(C)C)NC(=O)[C@@H]1CCCC[C@H]1N | 6% | 1%
CN1CCN(c2nc3c(S(=O)(=O)c4ccc(Cl)cc4)nnn3c3ccsc23)CC1 | 11% | 0%
Cc1ccc(-n2c(=O)c3c4c(sc3n(CC(=O)Nc3cccc(Cl)c3)c2=O)CCCCC4)cc1C | -17% | -1%
CCn1c2ccccc2c2cc(NC(=O)CSc3nnc(-c4cccc(C)c4)o3)ccc21 | 7.9µM* | 7%
CCOC(=O)c1ccc(NC(=O)CSc2nc(-c3ccc(OC)cc3)cc(C(F)(F)F)c2C#N)cc1 | -3% | 0%
C/C(=C\C[Si](C)(C)C)CCC=O | ? | 4%
CC(C)(C)c1ccc(C(=O)NC(Cc2c[nH]c3ccccc23)C(=O)OCC(=O)c2ccccc2)cc1 (stereo not drawn) | ? | -9%
CCN(CC)CCn1c2c(c(SCC(=O)Nc3cccc(C(F)(F)F)c3)nc1=O)CCC2 | 3% | 1%
Cc1cccc(NC(=S)NC(NC(=O)c2ccco2)C(Cl)(Cl)Cl)c1 (stereo not drawn) | 2% | 3.2µM*
CCC(=O)N1CCc2cc(S(=O)(=O)NCCC(=O)NCc3ccc(C)cc3)ccc21 | -9% | -3%
SMILES | Cruzain inh noDet | Cruzain inh Det
COc1cc2c(cc1OC)C(COc1ccccc1OC)N(C(=O)c1ccc(S(=O)(=O)N3CCCC3)cc1)CC2 (stereo not drawn) | ? | -1%
O=[N+]([O-])c1ccc(C2Nc3cccc4cccc(c34)N2)cc1 | ? | -1%
COC(=O)c1sccc1NC(=O)c1cc(-c2ccc(C)cc2)nc2ccccc12 | ? | -4%
Nc1nc(SCc2ccc(Cl)cc2Cl)nc2nc3c(cc12)CCCC3 | 13µM* | 14µM*
COC(=O)CSc1nnc(NC(=O)/C=C\c2ccc3c(c2)OCO3)s1 | -12% | 2%
CN(C)S(=O)(=O)c1ccc(C(=O)Nc2nnc(SCc3cccc4ccccc34)s2)cc1 | ? | 0%
Cc1nc(C(=O)Nc2cccc(Cl)c2)nn1-c1cc(OC(C)C)c(Cl)cc1Cl | ? | -1%
CCc1ccc2occ(CC(=O)Nc3c(C(=O)Nc4ccc(Cl)cc4)oc4ccccc34)c2c1 | 10µM* | -2%
COc1cc(/C=C2/N=C(C3CCCCC3)OC2=O)cc(OC)c1OC | 2.5µM* | 2.5µM*
CCOC(=O)C1=C(N)n2c(s/c(=C/c3ccco3)c2=O)=C(C(=O)OC)C1c1ccco1 (stereo not drawn) | 13µM* | -2%
COC(=O)c1cccc(C23CC4(C2)[C@H](CN(Cc2ccc(-c5ccccc5)cc2)[C@@H]4c2ccccc2)C3c2ccccc2)c1 (stereo partly drawn) | 13µM* | 3%
Cc1ccc(NC(=O)C(NS(=O)(=O)c2ccc3c(c2)CCC(=O)N3)c2ccccc2)cc1C (stereo not drawn) | -5% | -1%
c1ccc2c(c1)[nH]c1cnccc12 | -15% | -10%
CCOc1ccc(C(=O)Nc2ccc(-c3nc4ccccc4s3)c(C)c2)cc1OCC | -5% | 3%
COC(=O)c1sc2cccc(F)c2c1S(=O)(=O)N1CCN(c2cccc(C)c2)C(C)C1 (stereo not drawn) | -25% | -5%
CCc1ccc(CNc2ccc(O)cc2)cc1 | 32µM* | -21%
O=C(CNC(c1ccccc1)c1ccccc1)Nc1cc([N+](=O)[O-])ccc1Cl | 25µM* | -7%
O=C(Cn1c(=O)n(CCCS(=O)(=O)C2CCCCC2)c(=O)c2ccccc21)Nc1ccccc1F | -5% | -1%
Cc1ccc2c(c1)N(C(=O)CCC(=O)Nc1ccccc1Cl)CC(C)O2 (stereo not drawn) | -9% | -1%
CCOC(=O)c1sc(-c2ccccc2)cc1N | -8% | -12%
Cc1cccc(OCC(=O)Nc2ccc(N3CCN(S(C)(=O)=O)CC3)cc2)c1C | 13µM* | 8%
CCOC(=O)C(Cc1c[nH]c2ccccc12)NC(=O)COc1ccc(Cl)cc1 (stereo not drawn) | 11% | -8%
O=C(COC(=O)c1ccc2c(c1)C(=O)N(c1cccc3ncccc13)C2=O)c1ccc(Cl)cc1 | ? | -4%
Cc1cccc(CN2C(=O)c3ccccc3S(=O)(=O)c3ccc(C(=O)OCC4CCCO4)cc32)c1 (stereo not drawn) | 6% | -1%
COc1ccc(/C=N/NC(N)=S)cc1OC(=O)c1ccccc1 | ? | -28%
SMILES | Cruzain inh noDet | Cruzain inh Det
Cn1cc(Cl)c(C(=O)OCC(=O)Nc2nc(-c3ccc(Br)cc3)cs2)n1 | 32µM* | -6%
COc1ccc(-c2cc(-c3cccs3)c(C#N)c(SCC(=O)NCc3ccccc3)n2)cc1 | 7.9µM* | 4%
CCCCOC(=O)c1ccc(NC(=O)c2ccc3c(c2)CCN3S(=O)(=O)c2ccccc2)cc1 | 13µM* | 0%
O=C(N/N=C/c1cccc([N+](=O)[O-])c1)c1ccc2c(c1)OCCO2 | 5% | -5%
Cc1ccc(-c2c3c(nc4sc(C(N)=O)c(N)c24)CCC3)cc1 | -3% | -10%
NC(=O)c1ccc(NC(=O)COC(=O)c2c3c(nc4ccccc24)/C(=C\c2cccs2)CCC3)cc1 | ? | -2%
CC(C)CCNC(=O)[C@H](CC(C)C)NC(=O)[C@H]1O[C@@H]1C(=O)O | 0.1µM* | 0.1µM*
Cc1nc(C)c(CCNC(=O)c2ccccc2)s1 | ? | 28µM*
COc1cccc(C(=O)NCC2OCCc3ccccc32)c1 (stereo not drawn) | -7% | -5%
CC(C)c1ccc(N2C(=O)CS(=O)(=O)C23C(=O)N(Cc2cccc(F)c2)c2ccccc23)cc1 (stereo not drawn) | 2.5µM* | -3%
COc1ccc(-n2cc(C(=O)NCCc3ccc(C)cc3)c3ccccc3c2=O)cc1 | 25µM* | -5%
COc1ccc(N2CCN(C(=O)C3CCN(S(=O)(=O)c4cn(C)cn4)CC3)CC2)cc1 | -3% | -1%
COc1cc(Cl)c(C)cc1NC(=O)c1cnc2c(-c3cccc(C)c3)c(C)nn2c1C | -5% | -5%
COc1c(Cl)cc(Cl)cc1/C=C/C(=O)c1ccc(NC(=O)c2cccs2)cc1 | 32µM* | -3%
Cc1ccc(Sc2c(C(=O)NCc3ccccc3C)[nH]c3ccccc23)cc1 | 28% | -7%
